Experimental data as given in publication PMC7862700, “An all-to-all approach to the identification of sequence-specific readers for epigenetic DNA modifications on cytosine”.

Biological target: T1, FLI1 (Homo sapiens, UniProt Q01543 1-452)
T1 sequence: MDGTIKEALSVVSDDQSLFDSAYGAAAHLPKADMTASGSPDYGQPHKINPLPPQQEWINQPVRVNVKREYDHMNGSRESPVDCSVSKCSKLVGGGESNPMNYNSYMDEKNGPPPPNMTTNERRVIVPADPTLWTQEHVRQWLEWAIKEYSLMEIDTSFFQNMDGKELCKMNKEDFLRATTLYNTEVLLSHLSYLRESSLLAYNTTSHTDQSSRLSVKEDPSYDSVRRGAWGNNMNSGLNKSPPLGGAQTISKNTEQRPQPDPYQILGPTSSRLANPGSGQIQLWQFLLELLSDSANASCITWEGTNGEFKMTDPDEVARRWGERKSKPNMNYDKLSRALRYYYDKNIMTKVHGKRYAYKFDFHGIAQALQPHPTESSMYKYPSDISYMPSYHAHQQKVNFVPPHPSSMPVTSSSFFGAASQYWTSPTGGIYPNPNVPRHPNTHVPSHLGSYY
Assay: DAPPL (digital affinity profiling via proximity ligation, sequencing); 10 mM Tris-HCl pH 7.5, 50 mM NaCl, 1 mM DTT, 4% glycerol, room temperature, 30 min; GST-TFs on glutathione beads, 16-mer random dsDNA library, 0.1% formaldehyde crosslink after washing; high values mean tight binding
Conditions: protein: recombinant; tags: N-terminal GST; dsDNA, one strand shown
Outline: (§1)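 The binding signal reported is, for every hexamer, its read frequency for a factor over its read frequency for the tag-only sample. Reads came from pools of yeast-expressed, GST-fused human transcription factors on glutathione beads, barcoded with DNA and mixed with that sample, which were incubated with 200 nmole of a random double-stranded 16-mer DNA library in Tris/NaCl/DTT/glycerol buffer at room temperature for 30 min. After washing, the pools were crosslinked with 0.1% formaldehyde, proximity-ligated with BsaI/T4 ligase for 1 h at 37 °C, PCR-amplified and sequenced on an Illumina NextSeq500.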

Row | Sequence | binding signal
1 | AACTGG | 1.22 fold enrichment (6-mer frequency, TF over GST control)
2 | AATATG | 1.12 fold enrichment (6-mer frequency, TF over GST control)
3 | AATGGC | 1.32 fold enrichment (6-mer frequency, TF over GST control)
4 | CTTGAT | 1.52 fold enrichment (6-mer frequency, TF over GST control)
5 | TCTTGA | 1.33 fold enrichment (6-mer frequency, TF over GST control)
6 | AAGCAT | 1.09 fold enrichment (6-mer frequency, TF over GST control)
7 | CTACGC | 1.71 fold enrichment (6-mer frequency, TF over GST control)
8 | AAAACG | 1.13 fold enrichment (6-mer frequency, TF over GST control)
9 | ATTGTA | 1.22 fold enrichment (6-mer frequency, TF over GST control)
10 | TCCTCA | 1.53 fold enrichment (6-mer frequency, TF over GST control)
11 | TTTTAT | 1.4 fold enrichment (6-mer frequency, TF over GST control)
12 | CTTGGT | 1.63 fold enrichment (6-mer frequency, TF over GST control)
13 | TATATC | 1.6 fold enrichment (6-mer frequency, TF over GST control)
14 | ATAAAA | 1.09 fold enrichment (6-mer frequency, TF over GST control)
15 | TCCAAC | 1.22 fold enrichment (6-mer frequency, TF over GST control)
16 | CAAAAC | 1.19 fold enrichment (6-mer frequency, TF over GST control)
17 | CGATCT | 1.37 fold enrichment (6-mer frequency, TF over GST control)
18 | TTATTT | 1.4 fold enrichment (6-mer frequency, TF over GST control)
19 | ATGTTC | 1.19 fold enrichment (6-mer frequency, TF over GST control)
20 | TTCCCA | 1.18 fold enrichment (6-mer frequency, TF over GST control)

Row | Sequence | binding signal
21 | TTAAAC | 1.22 fold enrichment (6-mer frequency, TF over GST control)
22 | TATTAA | 1.17 fold enrichment (6-mer frequency, TF over GST control)
23 | TGCTAT | 1.42 fold enrichment (6-mer frequency, TF over GST control)
24 | AAATGT | 1.24 fold enrichment (6-mer frequency, TF over GST control)
25 | CTTCTG | 1.48 fold enrichment (6-mer frequency, TF over GST control)
26 | ATGCGA | 1.18 fold enrichment (6-mer frequency, TF over GST control)
27 | GCGCTT | 1.31 fold enrichment (6-mer frequency, TF over GST control)
28 | TTTGTA | 1.64 fold enrichment (6-mer frequency, TF over GST control)
29 | CTACCA | 1.27 fold enrichment (6-mer frequency, TF over GST control)
30 | CCGTCT | 1.41 fold enrichment (6-mer frequency, TF over GST control)
31 | TAACAT | 1.41 fold enrichment (6-mer frequency, TF over GST control)
32 | ATGAGC | 1.11 fold enrichment (6-mer frequency, TF over GST control)
33 | CAACTT | 1.62 fold enrichment (6-mer frequency, TF over GST control)
34 | CTTTAT | 1.19 fold enrichment (6-mer frequency, TF over GST control)
35 | TATGGC | 1.19 fold enrichment (6-mer frequency, TF over GST control)
36 | ACAGCT | 1.15 fold enrichment (6-mer frequency, TF over GST control)
37 | TAGTTT | 1.23 fold enrichment (6-mer frequency, TF over GST control)
38 | TTATGG | 1.42 fold enrichment (6-mer frequency, TF over GST control)
39 | CTTCGT | 1.34 fold enrichment (6-mer frequency, TF over GST control)
40 | TTAACT | 1.18 fold enrichment (6-mer frequency, TF over GST control)

Biological target: T2, ELK1 (Homo sapiens, UniProt P19419 1-428)
T2 sequence: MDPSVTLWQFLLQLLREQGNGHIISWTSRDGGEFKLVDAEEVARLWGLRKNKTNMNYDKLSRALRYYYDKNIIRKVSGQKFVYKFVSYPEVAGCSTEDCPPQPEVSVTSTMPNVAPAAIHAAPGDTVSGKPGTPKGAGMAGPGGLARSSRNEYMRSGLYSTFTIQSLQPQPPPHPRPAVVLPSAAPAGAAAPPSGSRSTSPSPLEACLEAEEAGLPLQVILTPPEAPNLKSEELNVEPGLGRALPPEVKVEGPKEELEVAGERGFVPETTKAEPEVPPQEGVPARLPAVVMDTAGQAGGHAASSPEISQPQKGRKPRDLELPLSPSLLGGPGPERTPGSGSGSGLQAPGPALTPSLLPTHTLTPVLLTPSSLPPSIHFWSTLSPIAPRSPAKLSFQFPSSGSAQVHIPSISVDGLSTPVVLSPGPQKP
Assay: as above
Conditions: protein: recombinant; tags: N-terminal GST; dsDNA, one strand shown
Outline: as §1

Row | Sequence | binding signal
41 | AACTGG | 1.22 fold enrichment (6-mer frequency, TF over GST control)
42 | AATATG | 1.13 fold enrichment (6-mer frequency, TF over GST control)
43 | AATGGC | 1.33 fold enrichment (6-mer frequency, TF over GST control)
44 | CTTGAT | 1.53 fold enrichment (6-mer frequency, TF over GST control)
45 | TCTTGA | 1.31 fold enrichment (6-mer frequency, TF over GST control)
46 | AAGCAT | 1.09 fold enrichment (6-mer frequency, TF over GST control)
47 | CTACGC | 1.59 fold enrichment (6-mer frequency, TF over GST control)
48 | AAAACG | 1.19 fold enrichment (6-mer frequency, TF over GST control)
49 | ATTGTA | 1.33 fold enrichment (6-mer frequency, TF over GST control)
50 | TCCTCA | 1.47 fold enrichment (6-mer frequency, TF over GST control)
51 | TTTTAT | 1.16 fold enrichment (6-mer frequency, TF over GST control)
52 | CTTGGT | 1.44 fold enrichment (6-mer frequency, TF over GST control)
53 | TATATC | 1.62 fold enrichment (6-mer frequency, TF over GST control)
54 | ATAAAA | 1.15 fold enrichment (6-mer frequency, TF over GST control)
55 | TCCAAC | 1.24 fold enrichment (6-mer frequency, TF over GST control)
56 | CAAAAC | 1.27 fold enrichment (6-mer frequency, TF over GST control)
57 | CGATCT | 1.25 fold enrichment (6-mer frequency, TF over GST control)
58 | TTATTT | 1.42 fold enrichment (6-mer frequency, TF over GST control)
59 | ATGTTC | 1.28 fold enrichment (6-mer frequency, TF over GST control)
60 | TTCCCA | 1.3 fold enrichment (6-mer frequency, TF over GST control)

Row | Sequence | binding signal
61 | TTAAAC | 1.18 fold enrichment (6-mer frequency, TF over GST control)
62 | TATTAA | 1.13 fold enrichment (6-mer frequency, TF over GST control)
63 | TGCTAT | 1.36 fold enrichment (6-mer frequency, TF over GST control)
64 | AAATGT | 1.19 fold enrichment (6-mer frequency, TF over GST control)
65 | CTTCTG | 1.34 fold enrichment (6-mer frequency, TF over GST control)
66 | ATGCGA | 1.27 fold enrichment (6-mer frequency, TF over GST control)
67 | GCGCTT | 1.36 fold enrichment (6-mer frequency, TF over GST control)
68 | TTTGTA | 1.47 fold enrichment (6-mer frequency, TF over GST control)
69 | CTACCA | 1.27 fold enrichment (6-mer frequency, TF over GST control)
70 | CCGTCT | 1.32 fold enrichment (6-mer frequency, TF over GST control)
71 | TAACAT | 1.26 fold enrichment (6-mer frequency, TF over GST control)
72 | ATGAGC | 1.27 fold enrichment (6-mer frequency, TF over GST control)
73 | CAACTT | 1.62 fold enrichment (6-mer frequency, TF over GST control)
74 | CTTTAT | 1.19 fold enrichment (6-mer frequency, TF over GST control)
75 | TATGGC | 1.29 fold enrichment (6-mer frequency, TF over GST control)
76 | ACAGCT | 1.14 fold enrichment (6-mer frequency, TF over GST control)
77 | TAGTTT | 1.19 fold enrichment (6-mer frequency, TF over GST control)
78 | TTATGG | 1.39 fold enrichment (6-mer frequency, TF over GST control)
79 | CTTCGT | 1.45 fold enrichment (6-mer frequency, TF over GST control)
80 | TTAACT | 1.14 fold enrichment (6-mer frequency, TF over GST control)

Biological target: T3, GABPA (Homo sapiens, UniProt Q06546 1-454)
T3 sequence: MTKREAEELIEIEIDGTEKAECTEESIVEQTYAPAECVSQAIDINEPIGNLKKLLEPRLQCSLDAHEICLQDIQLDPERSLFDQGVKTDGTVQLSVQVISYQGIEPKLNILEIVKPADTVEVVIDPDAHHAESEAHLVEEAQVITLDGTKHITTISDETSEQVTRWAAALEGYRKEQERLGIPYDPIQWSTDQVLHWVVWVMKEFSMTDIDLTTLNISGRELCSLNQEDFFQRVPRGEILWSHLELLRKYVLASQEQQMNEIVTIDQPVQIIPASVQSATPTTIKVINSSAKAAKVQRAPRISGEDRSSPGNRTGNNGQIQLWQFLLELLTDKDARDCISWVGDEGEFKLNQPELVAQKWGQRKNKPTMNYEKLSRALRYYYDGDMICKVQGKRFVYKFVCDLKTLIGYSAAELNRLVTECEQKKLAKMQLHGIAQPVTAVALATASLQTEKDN
Assay: as above
Conditions: protein: recombinant; tags: N-terminal GST; dsDNA, one strand shown
Outline: as §1

Row | Sequence | binding signal
81 | AACTGG | 1.29 fold enrichment (6-mer frequency, TF over GST control)
82 | AATATG | 1.15 fold enrichment (6-mer frequency, TF over GST control)
83 | AATGGC | 1.37 fold enrichment (6-mer frequency, TF over GST control)
84 | CTTGAT | 1.52 fold enrichment (6-mer frequency, TF over GST control)
85 | TCTTGA | 1.33 fold enrichment (6-mer frequency, TF over GST control)
86 | AAGCAT | 1.14 fold enrichment (6-mer frequency, TF over GST control)
87 | CTACGC | 1.56 fold enrichment (6-mer frequency, TF over GST control)
88 | AAAACG | 1.14 fold enrichment (6-mer frequency, TF over GST control)
89 | ATTGTA | 1.17 fold enrichment (6-mer frequency, TF over GST control)
90 | TCCTCA | 1.6 fold enrichment (6-mer frequency, TF over GST control)
91 | TTTTAT | 1.42 fold enrichment (6-mer frequency, TF over GST control)
92 | CTTGGT | 1.55 fold enrichment (6-mer frequency, TF over GST control)
93 | TATATC | 1.55 fold enrichment (6-mer frequency, TF over GST control)
94 | ATAAAA | 1.1 fold enrichment (6-mer frequency, TF over GST control)
95 | TCCAAC | 1.22 fold enrichment (6-mer frequency, TF over GST control)
96 | CAAAAC | 1.3 fold enrichment (6-mer frequency, TF over GST control)
97 | CGATCT | 1.29 fold enrichment (6-mer frequency, TF over GST control)
98 | TTATTT | 1.33 fold enrichment (6-mer frequency, TF over GST control)
99 | ATGTTC | 1.18 fold enrichment (6-mer frequency, TF over GST control)
100 | TTCCCA | 1.2 fold enrichment (6-mer frequency, TF over GST control)
